Consider 92 compounds from PubChem BioAssay AID1851 (National Center for Advancing Translational Sciences (NCATS), 2009).

SMILES strings stand for the structures. Several values for one entry are separate records, joined by “and”; a condition that tells them apart may be missing. Equal values may be shown once. In all, about 16,000 compounds went through this assay and about 5,800 (36%) were called active. About 23% were inconclusive and are not listed. Calls follow the shape of the dose curve; as a rule, active = well fitted curve in the direction sought with a large enough effect; inconclusive = small, poorly fitted or top-dose-only effect, or effect the other way; inactive = no such curve, though single readings can be large or run the other way. The list shows a part of the results.
% is scaled to controls: 0 for no effect and ±100 for the full control effect.

Sequence of Cytochrome P450 2C19 (Homo sapiens) (P33261 whole entry, looked up): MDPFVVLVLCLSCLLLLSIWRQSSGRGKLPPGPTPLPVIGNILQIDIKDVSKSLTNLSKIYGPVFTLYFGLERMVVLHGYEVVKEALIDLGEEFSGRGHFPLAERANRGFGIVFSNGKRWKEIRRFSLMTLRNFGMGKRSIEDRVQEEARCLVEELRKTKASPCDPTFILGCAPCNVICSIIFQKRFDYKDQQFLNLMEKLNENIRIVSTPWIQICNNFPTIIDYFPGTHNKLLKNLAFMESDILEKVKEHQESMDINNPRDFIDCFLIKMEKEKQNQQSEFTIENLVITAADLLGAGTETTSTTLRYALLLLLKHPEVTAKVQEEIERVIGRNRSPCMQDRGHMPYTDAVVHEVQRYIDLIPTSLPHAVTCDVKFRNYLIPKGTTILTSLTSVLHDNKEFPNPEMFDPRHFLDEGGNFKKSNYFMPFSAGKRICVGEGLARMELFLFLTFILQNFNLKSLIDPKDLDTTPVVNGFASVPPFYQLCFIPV

This assay addresses Cytochrome P450 2C19 (Homo sapiens) (UniProt P33261). Nature of the assay: Cytochrome panel assay with activity outcomes. To be noted: recombinant CYP, pro-luciferin dealkylation, luminescence, p450-cyp2c19; series mostly up to 57.1 µM.
As to `CCC(=O)O[C@@H]1[C@H](C)O[C@H](O[C@H]2[C@@H](N(C)C)[C@H](O)[C@@H](O[C@@H]3[C@@H](CC=O)C[C@@H](C)[C@@H](O)/C=C\C=C/C[C@@H](C)OC(=O)C[C@@H](OC(=O)CC)[C@H]3OC)O[C@H]2C)C[C@]1(C)O`, the activity, negative = inhibition was -40.3% [at 25.6 µM] (inactive).

With `Cc1cc(-c2ccccc2)nnc1NCCN1CCOCC1`, the activity, negative = inhibition was -34.1% [at 25.6 µM] (inactive).

The AC50 is the concentration giving half of the maximal activity seen. With `COc1cccc(Nc2ncc3nc(CCc4ccccc4)c(=O)n(Cc4cccs4)c3n2)c1`, the AC50 result was “inactive”.

For the compound `Cc1nn(-c2ccc(F)cc2)c(C)c1NS(=O)(=O)c1ccc2ccccc2c1`, the AC50 is 0.316 µM (active).

Turning to `C/C(=N\NC(=O)c1ccc(Br)cc1)c1ccccc1`, the AC50 is 2.82 µM (active).

For the compound `O=C(CN1C(=O)c2ccccc2S1(=O)=O)Nc1ccccc1`, the AC50 result was “inactive”.

For `O=C(c1ccco1)N1CCC[C@@]2(CCN(C(c3ccccc3)c3ccccc3)C2)C1`, the AC50 result was “inactive”.

In the case of `CN(C)C(=O)c1ccc(-c2cncnc2NCc2cccnc2)cc1`, the AC50 was 2.51 µM (active).

`CC(C)(C)Cn1nc(-c2ccc(Cl)cc2)c2c(N)ncnc21`: the AC50 result was “inactive”.

In the case of `COc1ccccc1-c1cc(NCc2ccccc2)ncn1`, the AC50 was 7.94 µM (active).

In the case of `COc1ccccc1CNS(=O)(=O)c1ccc2[nH]cc(C(=O)O)c(=O)c2c1`, the AC50 result is “inactive”.

On to `Cc1cc(C)c2c(=O)[nH]c(SCC(=O)N(C)C)nc2n1`, for which the AC50 entry is “inactive”.

On to `Cn1cc[nH]c1=S`, for which the AC50 result is “inactive”.

With `Cc1c(NC(=O)C(Sc2ccccc2)c2ccccc2)cccc1[N+](=O)[O-]` (configuration not stated), the half-maximal activity concentration (AC50) was 0.891 µM (active).

As to `COc1ccccc1CN1CCCC2(CCNCC2)C1`, the AC50 result is “inactive”.

Take `O=C(Nc1ccccc1Cl)c1ccn[nH]1`: the AC50 entry is “inactive”.

Consider `CCN(CCCNC(=O)CC(C(=O)N1CCc2ccccc21)n1ccnc1)c1ccccc1` (configuration not stated), for which the concentration at half-maximal activity (AC50) is 0.562 µM (active).

For `CCCCOC(=O)C1=C(C)Nc2ncnn2C1c1cc(OC)ccc1OC` (configuration not stated), the AC50 is 20 µM (active).

`OC(CN1CCCCC1)CN1CCCCC1`: the AC50 entry is “inactive”.

For the compound `COCCn1c(Cc2ccccc2)nnc1SCc1nc2ccccc2c(=O)[nH]1`, the AC50 entry was “inactive”.

For `COc1ccccc1NS(=O)(=O)c1cccc(C(=O)OCC(=O)Nc2cc(C)on2)c1`, the AC50 was 7.94 µM (active).

Regarding `CCOc1ccc2[nH]c(=O)c(CN(CCc3ccccc3)C(=O)N3CCOCC3)cc2c1`, the AC50 is 11.2 µM (active).

For `Cc1nc2sccn2c(=O)c1Cl`, the AC50 entry is “inactive”.

As to `COc1ccc(-n2c(=O)c(C)nc3cnc(N(C)C)nc32)cc1`, the AC50 result is “inactive”.

In the case of `O=C(CCCn1c(=S)[nH]c2cc3c(cc2c1=O)OCO3)N1CCN(c2ncccn2)CC1`, the AC50 was 22.4 µM (active).

In the case of `O=C1C[C@@H](O)[C@@H](O)[C@H]2[C@@H]3C(=O)N(C[C@@H]4CCCO4)C(=O)[C@@H]3CC[C@H]12`, the activity, negative = inhibition is 43.9% [at 11.4 µM] (inactive) and 16.6% [at 11.4 µM] (inactive).

For the compound `c1ccc(CNc2ccnc(-c3ccoc3)n2)cc1`, the concentration at half-maximal activity (AC50) is 3.98 µM (active).

Take `Cc1ccsc1/C=N/Nc1nc(Cl)c(Cl)cc1Cl`: the concentration at half-maximal activity (AC50) was 7.94 µM (active).

As for `O=C(Cc1ccc2c(c1)CCCC2)Nc1ccccc1Br`, the AC50 is 3.55 µM (active).

For `Clc1ccccc1CNCC1CCC(CNCc2ccccc2Cl)CC1` (configuration not stated), the AC50 is 0.794 µM (active).

Regarding `Cn1c(=O)c2[nH]c(COCc3nc4c([nH]3)c(=O)n(C)c(=O)n4C)nc2n(C)c1=O`, the activity, negative = inhibition is 25.6% [at 11.4 µM] (inactive).

In the case of `Cc1ccccc1NC(=O)/C(=C/c1ccccc1)c1ccccc1`, the AC50 was 10 µM (active).

In the case of `CC(=O)NS(=O)(=O)c1ccc(NC(=S)NC(=O)c2ccco2)cc1`, the AC50 result is “inactive”.

For the compound `O=C(O)c1ccccc1-c1ccc(/C=c2\sc3nc4cc(Br)cnc4n3c2=O)o1`, the AC50 was 35.5 µM (active).

Consider `C/C(CCN1CCCc2nc(C)c(C)cc21)=N\OC[C@@H](O)[C@@H]1O[C@@H]2OC(C)(C)O[C@@H]2[C@H]1O`, for which the activity, negative = inhibition is -36.9% [at 11.4 µM] (inactive).

As for `COc1ccc2[nH]cc(CCNc3cc(-c4ccccc4C)ncn3)c2c1`, the AC50 was 7.94 µM (active).

In the case of `Cc1ccc(-n2nnnc2Sc2nc([N+](=O)[O-])nn2C)cc1C`, the AC50 is 3.98 µM (active).

Take `COc1ccc(Cc2nnc(NC(=O)c3ccc(Cl)c([N+](=O)[O-])c3)s2)cc1`: the AC50 entry was “inactive”.

With `Cc1cc(NC(=O)CSc2nnc(-c3ccccc3)n2Cc2ccco2)no1`, the AC50 was 10 µM (active).

On to `CO[C@H]1COC(=O)C/C=C\[C@H](C)[C@H](OC)COC(=O)[C@@H](C)COC(=O)C/C=C\[C@@H]1C`, for which the activity, negative = inhibition was -8.22% [at 11.4 µM] (inactive) and -6.35% [at 11.4 µM] (inactive).

In the case of `Cc1nc2cnc(N(C)C)nc2n(Cc2cccs2)c1=O`, the AC50 entry was “inactive”.

Take `COc1ccc2c(c1)OC1=C(C(=O)CCC1)C2C1=C(O)CCCC1=O` (configuration not stated): the AC50 is 15.8 µM (active).

For the compound `Cc1ccc(NC(=O)/C(=C\c2ccc([N+](=O)[O-])cc2)NC(=O)c2ccccc2)cc1`, the AC50 was 1.41 µM (active).

As to `CN1Cc2c(N)cccc2[C@H](c2ccccc2)C1`, the AC50 result was “inactive”.

As for `COCCn1c(=O)c(-c2cccc(C#N)c2)nc2cnc(N3CCN(C)CC3)nc21`, the AC50 entry is “inactive”.

On to `COC(=O)c1sccc1NC(=O)c1cc(-c2cc(C)ccc2C)nc2ccccc12`, for which the AC50 is 2.51 µM (active).

Turning to `O=C(CSc1nc(-c2ccccc2)nc2ccccc12)Nc1nccs1`, the AC50 entry was “inactive”.

In the case of `Cc1cnc(CNc2ncncc2-c2ccccc2C#N)cn1`, the AC50 entry was “inactive”.

For the compound `Cc1cc(NC(=O)Nc2ccc3c(ccn3C)c2)sn1`, the AC50 is 3.16 µM (active).

For `O=C(N/N=C/C=C/c1ccccc1)c1cc2c(ccc3ccccc32)o1`, the AC50 entry was “inactive”.

Turning to `CC1=NS(=O)(=O)c2cc(Cl)ccc2N1`, the AC50 entry is “inactive”.

On to `O=C(CSc1nnc2c3ccccc3c3ccccc3c2n1)Nc1ccccc1`, for which the AC50 was 2 µM (active).

Regarding `O=c1c([N+](=O)[O-])cc(C(F)(F)F)cn1Cc1c(Cl)cccc1Cl`, the AC50 is 7.08 µM (active).

On to `CNc1nc(-c2ccccc2C)nc2ccccc12`, for which the AC50 is 10 µM (active).

`CS(=O)(=O)N1CCC2(CCN(Cc3ccncc3)CC2)CC1`: the AC50 entry was “inactive”.

For `N#C/C(=C/c1cccc(C(F)(F)F)c1)c1nc(CCN2C(=O)c3ccccc3C2=O)cs1`, the AC50 is 3.16 µM (active).

In the case of `COc1ccccc1NC(=O)CN1CCN(C2c3ccccc3-c3ccccc32)CC1`, the AC50 is 0.708 µM (active).

For `Nc1ncnc2c1ncn2C[C@@H](O)C(=O)O`, the activity, negative = inhibition is -17.6% [at 11.4 µM] (inactive).

As for `Cc1c(C(=O)O)oc2ccc(S(=O)(=O)NCc3ccc4c(c3)OCO4)cc12`, the AC50 result was “inactive”.

As to `CC(=O)Nc1ccc(C2=NN(CC#N)C(=O)SC2)cc1`, the AC50 result is “inactive”.

In the case of `CC(C)(C)OC(=O)N1CCCC1C(=O)NCCc1ccccc1` (configuration not stated), the AC50 is 6.31 µM (active).

In the case of `COC(=O)c1nn(-c2cccc(C(F)(F)F)c2)c(=O)cc1Sc1ccccn1`, the concentration at half-maximal activity (AC50) was 5.62 µM (active).

For the compound `Nc1cc(=O)[nH]c(SCC(=O)Nc2ccc(S(=O)(=O)N3CCOCC3)cc2)n1`, the AC50 entry is “inactive”.

Take `COC(=O)Cn1cnc(=O)c(C#N)c1/C=C/N(C)C`: the AC50 result was “inactive”.

`COc1ccc(C(=O)NNC(=O)CSc2nnc(COc3ccc4ccccc4c3)n2C)cc1`: the AC50 entry was “inactive”.

Turning to `Cc1ccc(C2CC2C(=O)NN)cc1` (configuration not stated), the AC50 is 3.55 µM (active).

Regarding `Cc1cc(C(C)(C)C)c(O)c(C)c1CC1=NCCN1`, the AC50 result was “inactive”.

Turning to `Cc1ccccc1NS(=O)(=O)c1cc(C(=O)Nc2cccc(N(C)S(C)(=O)=O)c2)ccc1C`, the AC50 is 3.55 µM (active).

Consider `Cc1nn(C)c(Oc2cccc(Cl)c2)c1C=O`, for which the AC50 is 6.31 µM (active).

For the compound `Cn1cc(C(=O)c2ccc(Cl)cc2Cl)cc1C(=O)O`, the AC50 result is “inactive”.

For `CCOC(=O)CNS(=O)(=O)c1cc(-c2nn(C)c(=O)c3ccccc23)ccc1C`, the AC50 is 3.16 µM (active).

For the compound `C[C@@H]1C[C@H](OC(=O)[C@@H](O)c2ccccc2)CC(C)(C)N1C`, the AC50 result was “inactive”.

With `COc1ccc(/C=N/Nc2snc(SC)c2C#N)cc1OC`, the AC50 was 5.01 µM (active).

With `Cn1c2c(c(=O)n(C)c1=O)[C@@H]1c3c(ccc4ccccc34)OC[C@@H]1CO2`, the AC50 is 14.1 µM (active).

Turning to `COc1[nH]c2ccc(F)cc2c1C(=O)OCC1CCN(CCNS(C)(=O)=O)CC1`, the AC50 entry is “inactive”.

Consider `COc1ccc(C(N)=O)cc1NC(=O)c1cccc(F)c1`, for which the AC50 result was “inactive”.

As to `O=C(O)c1nn(-c2ccccc2)nc1-c1nn(-c2ccccc2)nc1C(=O)O`, the AC50 entry is “inactive”.

As to `CC[C@H]1C(=O)OC[C@H]1Cc1cncn1C`, the AC50 result was “inactive”.

With `CCc1ccc2c(c1)cc(CN(C(=S)Nc1cccc(C)c1)C1CC1)c1nnnn12`, the AC50 is 2.24 µM (active).

For the compound `CCCSc1nc(NCc2ccco2)c2c3c(sc2n1)COC(C)(C)C3`, the AC50 was 7.08 µM (active).

`Cc1cccc(C)c1NC(=O)CN1CCN(CCCC(c2ccc(F)cc2)c2ccc(F)cc2)CC1`: the AC50 result is “inactive”.

Regarding `COc1ccc(-c2nc3cnc(N4CCNCC4)nc3n(Cc3cccs3)c2=O)cc1`, the AC50 result is “inactive”.

For `COc1cc(/C=C(/C#N)c2nc3ccccc3[nH]2)ccc1Oc1ncccc1[N+](=O)[O-]`, the AC50 was 3.98 µM (active).

`CCc1nc(SCC(=O)N2CCCc3ccccc32)c2oc3ccccc3c2n1`: the AC50 was 3.98 µM (active).

Regarding `CC1CCN(S(=O)(=O)c2ccc3c(c2)C(=NO)c2cc(S(=O)(=O)N4CCC(C)CC4)ccc2-3)CC1`, the AC50 was 4.47 µM (active).

Consider `Cc1cccc(OC(=O)CN2C(=O)C3C4CCC(C4)C3C2=O)c1C` (configuration not stated), for which the AC50 is 3.98 µM (active).

Regarding `Nc1nc(-c2ccc3ccccc3c2)cc(-c2cc(-c3ccc4ccccc4c3)nc(N)n2)n1`, the activity, negative = inhibition is 10.1% [at 11.4 µM] (inactive).

In the case of `CC(=O)Nc1ccc2c(c1)OCCOCCOc1cc(NC(C)=O)ccc1OCCOCCOCCO2`, the AC50 entry was “inactive”.

As for `Cc1noc(NS(=O)(=O)c2ccc(NC(=O)c3ccc(Br)o3)cc2)c1C`, the AC50 entry is “inactive”.

On to `O=C(c1ccco1)N1CCC2(CC1)CCN(c1ccc(-c3ccccc3)cc1)CC2`, for which the AC50 entry was “inactive”.

Take `COc1ccc2[nH]cc(CCNc3ccnc(-c4ccc5c(c4)OCO5)n3)c2c1`: the AC50 was 0.631 µM (active).

As to `CCNc1ncc2nc(-c3ccc(Cl)cc3)c(=O)n(C3CC3)c2n1`, the AC50 entry is “inactive”.
